TDP1 cell noCPT: qHTS for Inhibitors of human tyrosyl-DNA phosphodiesterase 1 (TDP1): qHTS in cells in absence of CPT; DT40 Tdp1-/- hTDP1 cells, no CPT, ATP luminescence, 48 h; Potency, µM (series often up to 46.2 µM), actives largely listed as inhibitors; 420,000 compounds, 15% hits; AID 686978, 2013; note: nearly all actives have a fitted effect of over 55% in size
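Readout: luminescence from CellTiter-Glo after 30 min in the dark at RT. Cells: DT40 Tdp1-/- with stable hTDP1, 400/well. Exposure: compounds alone, ≥48 hr, 37 °C.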
DT40 TDP1 CPT: qHTS for Inhibitors of human tyrosyl-DNA phosphodiesterase 1 (TDP1): qHTS in cells in presence of CPT | chicken DT40 Tdp1-/-;hTDP1 cells + 20 nM CPT, ATP luminescence, 48 h | Potency, µM (doses to about 46.2 µM), most hits filed as inhibitors | 420,000 compounds, 12% hits | AID 686979, 2013; note: nearly all actives have a fitted effect of over 55% in size
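Chicken DT40 Tdp1-/- cells complemented with human TDP1, 400 cells/well, exposed to compounds plus 20 nM camptothecin for at least 48 h at 37 C; viability read as ATP content by CellTiter-Glo luminescence.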
HT1080 IDH1KD tx: qHTS for induction of synthetic lethality in tumor cells producing 2HG: qHTS for the HT-1080-IDH1KD cell line. HT-1080 IDH1 knockdown viability, ATP luminescence, 48 h. Potency, µM (highest dose often 46.1 µM), actives largely listed as cytotoxic. 360,000 compounds, 2% hits
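Knockdown cells (IDH1KD HT-1080) received compounds 2 h after plating at 750 cells/well and were kept 48 h at 37 °C in 5% FBS RPMI. A CellTiter-Glo luminescence read gave % activity for curve fitting.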
HT1080-NT tox: qHTS for induction of synthetic lethality in tumor cells producing 2HG: qHTS for the HT-1080-NT fibrosarcoma cell line. 360,000 compounds, 1.6% hits. HT-1080-NT fibrosarcoma viability, CellTiter-Glo ATP luminescence, 48 h. Potency, µM (series often up to 46.1 µM), most hits filed as cytotoxic;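 note: NT is the 2HG producing partner of a matched IDH1 knockdown line; nearly all actives have a fitted effect of over 55% in size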
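Read-out is CellTiter-Glo luminescence after 10 minutes at room temperature, following 48 hours' compound treatment of HT-1080-NT cells (750 cells/well, RPMI, 5% FBS, 37 degrees C).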
12-LOX inh: Primary qHTS assay for inhibitors of human arachidonate 12S-lipoxygenase (ALOX12): Round 2; 580,000 compounds, 1.1% hits; purified 12hLO, xylenol orange hydroperoxide absorbance; Potency, µM (top dose mostly 108 µM), usual class: inhibitors
Target sequence (P18054 whole entry, looked up): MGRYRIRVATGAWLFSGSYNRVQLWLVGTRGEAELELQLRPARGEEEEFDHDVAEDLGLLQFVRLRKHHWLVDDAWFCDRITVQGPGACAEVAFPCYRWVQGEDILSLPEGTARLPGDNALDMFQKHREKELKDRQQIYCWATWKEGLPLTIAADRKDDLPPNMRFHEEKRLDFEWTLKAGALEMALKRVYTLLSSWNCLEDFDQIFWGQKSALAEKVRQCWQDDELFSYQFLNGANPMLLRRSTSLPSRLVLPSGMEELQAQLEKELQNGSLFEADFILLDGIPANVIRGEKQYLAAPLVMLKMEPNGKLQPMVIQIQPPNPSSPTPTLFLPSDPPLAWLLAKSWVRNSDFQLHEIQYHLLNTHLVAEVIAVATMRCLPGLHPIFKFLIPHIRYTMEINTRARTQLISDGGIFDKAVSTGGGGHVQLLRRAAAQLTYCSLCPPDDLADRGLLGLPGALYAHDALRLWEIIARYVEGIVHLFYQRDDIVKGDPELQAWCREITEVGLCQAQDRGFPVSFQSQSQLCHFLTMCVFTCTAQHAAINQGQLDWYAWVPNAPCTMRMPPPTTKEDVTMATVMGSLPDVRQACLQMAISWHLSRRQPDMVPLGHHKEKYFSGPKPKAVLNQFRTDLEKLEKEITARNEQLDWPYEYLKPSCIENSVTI
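Purified human 12hLO (150 nM final) in 25 mM Hepes, 0.01% Triton X-100, pH 7.0 was preincubated 15 min at room temperature with compound. Then 40 uM arachidonic acid was added, 30 min. Hydroperoxide was read by Fe-XO absorbance ratio 573/405 nm.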
IL-1B inflam inh: qHTS for Inhibitors of Inflammasome Signaling: IL-1-beta AlphaLISA Primary Screen | 360,000 compounds, 4.7% hits | THP-1 LPS/ATP IL-1B secretion, AlphaLISA, 16 h; hits give low values | AID 743279, 2014 | activity change, % at 57.5 µM; in the data active = activity change below about -50%; inconclusive = mostly about -30% to -49%
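Secreted IL-1B measured by AlphaLISA bead assay after 16 h compound exposure of THP-1 cells; compounds (final up to 57.5 uM) added 1 h before LPS (250 ng/mL) and ATP (1.25 mM) stimulation; lower signal means less secretion.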
A number is an active result; n = inactive; u = inconclusive; x = no result shown. Many of the other results were omitted from the sample, so hits are more common in it than they were. Unless noted, calls come from the whole dose curve; as a rule, active = well fitted curve in the direction sought with a large enough effect; inconclusive = small, poorly fitted or top-dose-only effect, or another doubt; inactive = no such curve, though single readings can be large; an effect the other way counts as inactive or inconclusive.

SMILES	TDP1 cell noCPT	DT40 TDP1 CPT	HT1080 IDH1KD tx	HT1080-NT tox	12-LOX inh	IL-1B inflam inh
CCN1CCN(S(=O)(=O)c2ccc(S(=O)(=O)N(CC)Cc3ccccc3)cc2)CC1	u	u	n	n	1.41µM	n
O=C(Cn1nc(C(=O)O)c2ccccc2c1=O)Nc1ccc(F)c(F)c1F	x	x	x	x	n	x
O=C(NCc1ccco1)c1scc2c1OCCO2	n	n	n	n	n	n
Cc1nn(CCc2n[nH]c(=S)n2C2CCCCC2)c(C)c1Br	n	n	u	u	22.4µM	n
C/C(=N\O)c1ccc(N2C(=O)C3CC=C(Cl)CC3C2=O)cc1 (centres undefined)	n	n	n	n	n	n
NS(=O)(=O)c1cccc(NC(=O)CSc2nc3ccc(Cl)cc3[nH]2)c1	u	n	n	n	n	n
CCOC(=O)c1ccc(Nc2c(-c3ccc(O)cc3)nc3nc[nH]n23)cc1	u	u	x	x	n	x
CC[N+](CC)(CC)CCOc1cccc(OCC[N+](CC)(CC)CC)c1OCC[N+](CC)(CC)CC	n	n	n	n	u	n
CCCn1nc(C(=O)OC(C)C(=O)NCc2ccc(F)cc2)c2ccccc2c1=O (centres undefined)	x	x	x	x	n	x
Cc1cc(=O)oc2cc(OCC(=O)N3CC(=O)Nc4ccccc43)c(Cl)cc12	n	n	n	n	n	n
COc1cccc2c(Nc3ccccc3O)cc(C)nc12	x	x	x	x	n	x
COC(=O)c1cc(=O)n(Cc2ccc(F)cc2)c(=Nc2ccccc2)s1	u	u	n	n	n	u
COc1cccc(CC(=O)N2CCc3nn(C)c(=O)n3CC2)c1	x	x	x	x	n	x
Cc1ccc(C(=O)NN=C(C(C)C)C(C)C)cc1C	x	x	x	x	n	x
CNC(=S)N/N=C/c1ccccc1[N+](=O)[O-]	x	x	x	x	n	x
CN(C)CCN(C(=O)c1ccc(S(=O)(=O)N(C)c2ccccc2)cc1)c1nc2cc3c(cc2s1)OCCO3	u	n	n	n	n	n
CCc1cnc2c(c1SCC(=O)Nc1ccc(C(=O)OC)cc1)c(=O)n(C)c(=O)n2C	n	n	x	x	n	x
Cc1cc(C#N)c(C)n1-c1cc(S(=O)(=O)N2CCOCC2)ccc1N1CCCC1	15µM	16µM	n	n	u	n
CCOc1ccc(NC(=S)NC(=O)c2c(Br)cnn2C)c([N+](=O)[O-])c1	23µM	21µM	n	n	u	n
COc1ccc(NC(=O)CSc2nc(-c3ccc(OC)cc3)[nH]c2-c2ccc(OC)cc2)cc1	u	u	x	x	n	x
CC1(C(=O)NCCCNc2ncc(C(F)(F)F)cc2Cl)C=CCN1C(=O)c1ccccc1 (centres undefined)	u	u	n	n	u	-77.2
CN1CCN(CC(=O)Nc2cc(S(=O)(=O)N3CCOCC3)ccc2Cl)CC1	n	n	n	n	n	n
CN(CCCN)C1CCCCC1	x	x	x	x	n	x
COc1cccc(Cn2c(CNS(=O)(=O)c3ccc4c(c3)CCCC4)nc3cccnc32)c1	u	u	x	x	n	x
CCC(C)NC(=O)c1sc2nc(C)c(C(=O)Nc3ccc(C)cc3C)c(-c3ccc(Cl)cc3)c2c1N (centres undefined)	u	23.1µM	x	x	n	x
SMILES	TDP1 cell noCPT	DT40 TDP1 CPT	HT1080 IDH1KD tx	HT1080-NT tox	12-LOX inh	IL-1B inflam inh
COc1cc(OC)cc(C2=Cc3ccc(OC)cc3C(CC(C)=O)N2c2ccc(C#CC3(N)CCCCC3)cc2)c1 (centres undefined)	25.9µM	5.17µM	25.9µM	16.4µM	n	n
COc1ccccc1CC(=O)Nc1ccc2nc(Nc3cccc(Cl)c3)cc(C)c2c1	16µM	21µM	x	x	n	x
CCCC(=O)Nc1cc2c3c(c1)CC(=O)N3CCC2	u	n	n	n	n	n
CCn1c(CCCOc2ccc(Cl)cc2Cl)nnc1SCC(=O)Nc1cc(F)ccc1C	u	u	u	u	n	-59.4
CCOC(=O)N1CCc2c(sc3c2C(=O)NC(c2cc(OC)c(OC)c(OC)c2)N3)C1 (centres undefined)	5.17µM	3.66µM	x	x	n	x
COc1cc2onc(C3CCN(C(=O)C(C)(C)C)CC3)c2cc1OC	x	x	x	x	n	x
Cc1cccc(NC(=O)COc2nsnc2N2CCOCC2)c1	n	n	n	n	n	n
O=c1[nH]nc(CNc2ccc(C(F)(F)F)cc2)c2ccccc12	14.6µM	11.6µM	n	n	n	n
CCOC(=O)c1ccc(Nc2c(-c3ccc(O)c(OC)c3)nc3nc[nH]n23)cc1	16.4µM	11.6µM	x	x	n	x
C#CCN(C[C@@H]1[C@@H](OC(=O)NC2CCCC2)[C@@H](OC(=O)NC2CCCC2)CN(C(=O)OC(C)C)N1C(=O)OC(C)C)S(=O)(=O)c1ccc(C)cc1	20.6µM	u	n	n	n	n
COc1ccc2c(c1)c(=O)c(C(=O)c1ccc(C)cc1)cn2Cc1ccccc1F	u	u	x	x	n	x
O=c1[nH]c(=O)n(Cc2ccc(Oc3ccccc3)cc2)cc1Br	x	x	x	x	n	x
COc1ccccc1NC(=O)Cn1c(=O)n(-c2ccccc2Cl)c(=O)c2sc3ccccc3c21	10µM	u	x	x	n	x
COc1cc(CN(C)CC2CCCN(CCc3cccc(C(F)(F)F)c3)C2)ccc1O (centres undefined)	23.1µM	u	u	n	u	u
CCOC(=O)C1(c2ccccc2)SC(C(=O)OCC)(c2ccccc2)S1 (centres undefined)	u	n	n	n	u	-66.2
CC1CCCCN1S(=O)(=O)c1cnc(Cl)c(Br)c1 (centres undefined)	u	u	n	n	n	-93.6
CCOc1ccc(CCN2C(=S)N([C@@H](CC(C)C)CN3CCCC3CN3C(=S)NC[C@@H]3CC(C)C)C[C@@H]2Cc2ccccc2)cc1 (some centres undefined)	18µM	16µM	n	n	14µM	n
CCN(C(=O)COC(=O)c1c(C)nsc1NC)c1ccccc1	n	n	n	n	n	n
CC(=O)C[C@](N)(c1ccccc1)C(F)(F)F	x	x	x	x	n	x
Cc1ccc2c(c1)C(=O)C(=O)N2Cc1ccc(Cl)cc1	0.92µM	0.73µM	u	u	u	n
CC(=O)NC1C(=O)N(CCOc2cccc(C)c2)c2ccc(C)cc21 (centres undefined)	x	x	x	x	n	x

Screening results (PubChem BioAssay)
